Hit rate of the full screen: of about 5,500 compounds, about 2,000 (36%) were called active. Not shown: some 18% with an inconclusive outcome. Cut-off read from the data, not from the text of the source: active = normalized growth mostly below about 0.91 (no sharp cut-off); inconclusive = no clear call, values can overlap the other calls; inactive = mostly above about 0.92. Some of the results follow.
Test: chemical genetic growth profiling, strain panel (AID 1159580);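 note: tested at 20 µM; growth read once vehicle control cultures reached saturation at 30 °C; 1 = growth at the plate median or of vehicle wells; lower values mean less growth of the strain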
Conditions: S. cerevisiae deletion strains, growth OD

Measured: normalized growth

COc1c(-c2coc3cc4c(cc3c2=O)CC(OC(C)=O)C(C)(C)O4)ccc2c1C=CC(C)(C)O2 (stereo not given)
inactive: locus YAL021C, strain ccr4, active compounds read low 1.01 | locus YAL026C, strain drs2, active compounds read low 1.04 | locus YAL030W, strain snc1, active compounds read low 1.03 | locus YBL061C, strain skt5, active compounds read low 1.02 | locus YBR009C, strain hhf1, active compounds read low 1.02 | locus YBR023C, strain chs3, active compounds read low 1.03 | locus YBR171W, strain sec66, active compounds read low 1.05 | locus YBR231C, strain swc5, active compounds read low 1.05 | locus YBR279W, strain paf1, active compounds read low 1.03 | locus YCL011C, strain gbp2, active compounds read low 1.04 | locus YCL016C, strain dcc1, active compounds read low 1.03 | locus YCL061C, strain MRC1, active compounds read low 1.03 | locus YCL069W, strain vba3, active compounds read low 1.04 | locus YCR088W, strain abp1, active compounds read low 1.04 | locus YDL005C, strain med2, active compounds read low 1.04 | locus YDL040C, strain nat1, active compounds read low 1.03 | locus YDR001C, strain nth1, active compounds read low 1.03 | locus YDR069C, strain doa4, active compounds read low 1.03 | locus YDR137W, strain rgp1, active compounds read low 1.08 | locus YDR159W, strain sac3, active compounds read low 1.05 | locus YDR195W, strain ref2 1.05 | locus YDR297W, strain sur2, active compounds read low 1.03 | locus YDR334W, strain swr1, active compounds read low 1.03 | locus YDR335W, strain msn5, active compounds read low 1.03 | locus YDR392W, strain spt3, active compounds read low 0.945 | locus YEL003W, strain gim4, active compounds read low 1.03 | locus YEL037C, strain rad23, active compounds read low 1.02 | locus YEL061C, strain CIN8 (second series), active compounds read low 1.04 | locus YER015W, strain faa2, active compounds read low 1.03 | locus YER016W, strain bim1, active compounds read low 1.03 | locus YER111C, strain swi4, active compounds read low 1.02 | locus YER155C, strain BEM2 (second series), active compounds read low 1.03 | locus YFR010W, strain ubp6, active compounds read low 1.03 | locus YGL167C, strain pmr1, active compounds read low 1.03 | locus YGL173C, strain kem1, active compounds read low 1.03 | locus YGL227W, strain vid30, active compounds read low 1.04 | locus YGL240W, strain doc1, active compounds read low 1.03 | locus YGL253W, strain hxk2, active compounds read low 1.04 | locus YHR013C, strain ard1, active compounds read low 1.03 | locus YHR027C, strain rpn1, active compounds read low 1.02 | locus YHR030C, strain SLT2, active compounds read low 0.961 | locus YHR079C, strain IRE1, active compounds read low 0.947 | locus YHR142W, strain chs7, active compounds read low 1.05 | locus YJL092W, strain hpr5, active compounds read low 1.04 | locus YJL095W, strain BCK1 (second series), active compounds read low 1.03 | locus YJL095W, strain BCK1, active compounds read low 0.973 | locus YJL115W, strain asf1, active compounds read low 1.04 | locus YJL129C, strain trk1, active compounds read low 1.06 | locus YJL154C, strain vps35, active compounds read low 1.03 | locus YJL164C, strain tpk1, active compounds read low 1.03 | locus YJL166W, strain qcr8, active compounds read low 1.03 | locus YJL187C, strain SWE1, active compounds read low 1.02 | locus YJR066W, strain TOR1, active compounds read low 0.973 | locus YKL160W, strain elf1, active compounds read low 1.04 | locus YKR026C, strain gcn3, active compounds read low 1.04 | locus YKR091W, strain srl3, active compounds read low 1.02 | locus YLL001W, strain dnm1, active compounds read low 1.03 | locus YLL026W, active compounds read low 1.02 | locus YLL041C, strain sdh2, active compounds read low 1.02 | locus YLR027C, strain aat2, active compounds read low 1.03 | locus YLR113W, strain HOG1, active compounds read low 0.934 | locus YLR221C, strain rsa3, active compounds read low 1.03 | locus YLR258W, strain gsy2, active compounds read low 1.03 | locus YLR262C, strain YPT6 (second series), active compounds read low 1.07 | locus YLR320W, strain mms22, active compounds read low 1.03 | locus YLR342W, strain FKS1, active compounds read low 1.03 | locus YLR357W, strain rsc2, active compounds read low 1.04 | locus YLR370C, strain arc18, active compounds read low 1.03 | locus YLR384C, strain iki3, active compounds read low 1.02 | locus YML120C, strain ndi1, active compounds read low 1.03 | locus YMR058W, strain fet3, active compounds read low 1.04 | locus YMR125W, strain sto1, active compounds read low 1.03 | locus YMR129W, active compounds read low 1.03 | locus YMR205C, strain PFK2, active compounds read low 1.04 | locus YMR231W, strain pep5, active compounds read low 1.03 | locus YNL071W, strain lat1, active compounds read low 1.03 | locus YNL183C, strain NPR1, active compounds read low 0.925 | locus YNL209W, strain ssb2, active compounds read low 1.03 | locus YNL248C, strain rpa49, active compounds read low 1.03 | locus YNL322C, strain KRE1 (second series), active compounds read low 1.02 | locus YNR049C, strain mso1, active compounds read low 1.03 | locus YOR001W, strain rrp6, active compounds read low 1.02 | locus YOR070C, strain gyp1, active compounds read low 1.02 | locus YOR080W, strain dia2, active compounds read low 1.02 | locus YOR083W, strain WHI5, active compounds read low 1.03 | locus YOR106W, strain vam3, active compounds read low 1.06 | locus YOR231W, strain MKK1, active compounds read low 0.957 | locus YOR265W, strain rbl2, active compounds read low 1.02 | locus YOR270C, strain vph1, active compounds read low 1.03 | locus YOR290C, strain snf2, active compounds read low 0.999 | locus YPL051W, strain arl3, active compounds read low 1.03 | locus YPL078C, strain atp4, active compounds read low 1.04 | locus YPL106C, strain sse1, active compounds read low 1.05 | locus YPL240C, strain hsp82, active compounds read low 1.02 | locus YPL256C, strain CLN2, active compounds read low 0.958

From PubChem BioAssay AID1159580 (chemical genetic matrix, 2015)
